Compounds without any hit were thinned out: in the full panel of roughly 83,000, 20% have a hit.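 Step 1: grow cells in 96-well plates. Step 2: add test compound at a single concentration. Step 3: incubate 48 h. Step 4: record percent growth.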 A number with no mark means an inactive call. The source made the active and inactive calls. The calls were made as follows: active = growth percent below 10; inactive = the rest.
Assays:
Experiment in all cases: NCI-60 one-dose screen, 48 h (100 = growth as untreated, 0 = no growth, -100 = all killed)
Settings in all cases: 10 µM unless noted
NCI-H23 lung = test system: NCI-H23 lung
NCI-H226 lung = test system: NCI-H226 lung
NCI-H322M lung = test system: NCI-H322M lung
HOP-62 NSCLC = test system: HOP-62 NSCLC
NCI-H460 lung = test system: NCI-H460 lung
NCI-H522 lung = test system: NCI-H522 lung
A549/ATCC NSCLC = test system: A549/ATCC NSCLC
786-0 renal = test system: 786-0 renal
COLO 205 colon = test system: COLO 205 colon
DU-145 prostate = test system: DU-145 prostate
K-562 leukemia = test system: K-562 leukemia
MALME-3M melanoma = test system: MALME-3M melanoma
MDA-MB-231 breast = test system: MDA-MB-231 breast
RXF 393 renal = test system: RXF 393 renal
SF-268 CNS = test system: SF-268 CNS
SF-295 CNS = test system: SF-295 CNS
SF-539 CNS = test system: SF-539 CNS
UACC-257 melanoma = test system: UACC-257 melanoma
M14 melanoma = test system: M14 melanoma
HOP-92 NSCLC = test system: HOP-92 NSCLC

SMILES	growth (NCI-H23 lung)	growth (NCI-H226 lung)	growth (NCI-H322M lung)	growth (HOP-62 NSCLC)	growth (NCI-H460 lung)	growth (NCI-H522 lung)	growth (A549/ATCC NSCLC)	growth (786-0 renal)	growth (COLO 205 colon)	growth (DU-145 prostate)	growth (K-562 leukemia)	growth (MALME-3M melanoma)	growth (MDA-MB-231 breast)	growth (RXF 393 renal)	growth (SF-268 CNS)	growth (SF-295 CNS)	growth (SF-539 CNS)	growth (UACC-257 melanoma)	growth (M14 melanoma)	growth (HOP-92 NSCLC)
OCCCC1CCN(C(Cc2ccccc2)c2ccccc2)CC1 (centres undefined)	102%	102%	93.7%	87.2%	106%	43.9%	73.3%	82.5%	79.9%	103%	113%	93.8%	97.8%	111%	90.6%	98.7%	85.6%	96.4%	88.8%	
CCCCCCCCCCCCCCCCCCOc1ccccc1CC(=O)NCC[N+]1(C)CCCC1	55.3%	70.5%	67.3%	54%	34.8%	32.8%	50.6%	70.2%	-6.88% (active)	56.8%	36.9%	52.4%	43.1%	4.86% (active)	31%	86.5%	82.1%	93.2%	65.8%	
CCOc1ccc(NC(=O)CSc2oc(-c3ccccc3)nc2S(=O)(=O)c2ccc(F)cc2)cc1	65.8%	80.2%	75.5%	58.2%	53.9%	67.8%	46%	45.5%	93.2%	89.8%	65.9%	78.3%	64.2%	77.6%	60.2%	50%	6.59% (active)	70.1%	86.9%	
C#CCOc1ccc2ncnc(Nc3cccc(NC(=O)C=C)c3)c2c1	80.7%	76.2%	61.1%	63.6%	65.1%	50.3%	56.4%	56.4%		54%	70.6%	73.9%	58.1%	6.44% (active)	55.9%	91.6%	59.2%	69.5%	62.8%	66.1%
CC(=O)c1cc(O)c2ccccc2c1O	85.9%	92.9%	105%	87.4%	103%	78.7%	99.7%	97.8%		126%	58%	95.9%	87.2%	111%	124%	108%	97.5%	96.5%	105%	
Cc1ccccc1Cn1cnc2ccc(-c3cc(NC(=O)c4ccc(NC5CCN(C)CC5)cc4)n[nH]3)cc21	75%	68%	83.5%	72.3%	91.9%	57.2%	84.5%	85%	70.8%	90.8%	15.8%	31.6%	61.3%	4.62% (active)	69.2%	89.9%	27.4%	81%	82.9%	
O=c1oc2ccccc2cc1C1=NN=C(SCc2ccccc2)SC1	94.9%	96.6%	102%	82.9%	112%	89.2%	96.6%	94.8%		100%	91.4%	99.3%	101%	109%	97.1%	98.9%	96.5%	110%	95.7%	87.2%
O=C(/C=C/c1cn(-c2ccccc2)nc1-c1ccc([N+](=O)[O-])cc1)c1ccc(Cl)cc1	48.4%	39%	75.1%	24.5%	29.1%	23.3%	61.8%	-92.5% (active)	40.2%	20.4%	12.4%	49.7%	14.7%	27.3%	34.5%	77%	30%	103%	37.8%	
CCN1C(=O)N(CC)C2C1NN=c1s/c(=C\c3ccc(Cl)cc3Cl)c(=O)n12 (centres undefined)	28.4%	48.8%	42.4%	33.5%	5.72% (active)	-8.78% (active)	14.6%	20.6%	-7.91% (active)	6% (active)	-83.7% (active)	50.4%	12.4%	61.1%	42.3%	12.8%	-12.6% (active)	68.6%	13.8%	
C[C@]12CC[C@@H]3c4ccc(O)c([N+](=O)[O-])c4CC[C@H]3[C@@H]1CCC2=O	95.7%	95.7%	99%	104%	112%	85.8%	102%	90.1%		117%	96.7%	98.5%	91.4%	97%	66.7%	98.7%	98.2%	106%	102%	86.6%
Cc1ccc(/C=N/Nc2nc(Nc3ccccc3)nc(-n3nc(C)cc3C)n2)cc1	54.8%	46.9%	27%	73.3%	6.72% (active)	15.7%	26.2%	44.4%	30.6%	40.9%	37.1%	80.8%	51.6%	55.9%	44%	-40.7% (active)	56.5%	54.2%	42.9%	
N#CC1C=CN(CC(N)=O)c2ccc3cccnc3c21 (centres undefined)	94.7%	87.5%	97.3%	95.2%	103%	85.6%	88.9%	98.3%	80.3%	108%	94.7%	97.5%	95.5%	114%	105%	103%	99.1%	89%	97.7%	
Oc1ccc(CN2CCC(N3CCCCC3)CC2)c2cccnc12	19%	69.8%	31.3%	5.32% (active)	9.43% (active)	-1.28% (active)	17.4%	48.2%	112%	37.9%	15.8%	9.88% (active)	15.2%	29.6%	38.9%	38.4%	22%	21%	30.3%	
CCCCCCCCCCCCCCCCCCOc1ccccc1CC(=O)OCC[N+]1(C)CCCC1	8.45% (active)	13.4%	68.1%	53.5%	27.5%	6.85% (active)	23%	57.5%	9.44% (active)	45.4%	27%	31%	4.95% (active)	-26.3% (active)	20.7%	58%	40.2%	75.3%	20.7%	
Cn1c(=O)c2[nH]c(N/N=C/c3ccccc3Br)nc2n(C)c1=O	107%	110%	95.5%	112%	110%	89.7%	101%	96.9%	137%	104%	87.9%	107%	97.8%	121%	104%	92.2%	113%	117%	99.9%	
